Source: PubChem (several laboratories)
GDH-TPI inh: GDH-TPI coupling enzyme inhibitors, primary screen, artefact control for M. tuberculosis FBA inhibitor project, biochemical, absorbance, full deck | GDH-TPI coupled enzyme counterscreen, NADH absorbance | inhibition, % at 4.8 µM | 1.2% of 360,000 active | AID 588335, 2011; in the data active = inhibition above about 30%
FadD28 FP inh: inhibitors of FadD28 bisubstrate probe binding, primary screen, biochemical, fluorescence polarization, single point; inhibition, % at 12.5 µM; AID 588549, 2011; Mycobacterium tuberculosis FadD28 fatty-acid-AMP ligase; 0.22% of 360,000 active; in the data active = inhibition above about 8.5%, passing the limit was not always enough
Mtb BioA inh: M. tuberculosis BioA enzyme inhibitors, primary screen, biochemical, plate reader, single point, HTS; 7,8-diaminopelargonic acid synthase BioA (Mycobacterium tuberculosis); purified M. tuberculosis BioA enzyme; inhibition, % at 9.99 µM; 0.096% of 360,000 active; AID 602481, 2012; in the data active = inhibition above about 40%
Mtb hypoxia rep: PubChem AID 1159583 | M. tuberculosis hypoxia-regulated fluorescent reporter, fluorescence | fluorescence inhibition, % (no concentration beside the values) | 0.1% of 300,000 active; in the data active = fluorescence inhibition mostly above about 23%, no sharp cut-off; inactive = mostly below about 17%
Mtb FBA inh: Mtb FBA enzyme inhibitors, primary screen, biochemical, fluorescence, strain H37Rv; Fructose-bisphosphate aldolase (Mycobacterium tuberculosis (strain ATCC 25618 / H37Rv)), …; purified M. tuberculosis FBA, fluorescence read-out; inhibition, % at 1 µM; 2.3% of 360,000 active; in the data active = inhibition above about 27%
Target sequence (P9WQA3 whole entry, looked up): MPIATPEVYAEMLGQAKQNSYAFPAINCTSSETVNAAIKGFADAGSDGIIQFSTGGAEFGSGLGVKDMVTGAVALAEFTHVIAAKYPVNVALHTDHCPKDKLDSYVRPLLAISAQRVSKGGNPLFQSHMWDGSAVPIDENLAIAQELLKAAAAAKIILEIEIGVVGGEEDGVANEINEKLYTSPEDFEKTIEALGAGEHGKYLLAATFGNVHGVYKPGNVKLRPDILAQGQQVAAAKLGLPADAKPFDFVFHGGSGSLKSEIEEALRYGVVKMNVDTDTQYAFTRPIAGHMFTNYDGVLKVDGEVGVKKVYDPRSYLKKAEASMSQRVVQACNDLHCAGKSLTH
Numbers stand for hits; i = inactive; nt = no result shown; + = active, no number. Only some compounds are listed: those with a hit (about 2.9% of all), similar ones and a draw of the others.

SMILES	GDH-TPI inh	FadD28 FP inh	Mtb BioA inh	Mtb hypoxia rep	Mtb FBA inh
C[C@@H]1CN([C@H](C)CO)C(=O)c2cc(NS(=O)(=O)c3ccccc3)ccc2O[C@@H]1CN(C)Cc1ccc(C(F)(F)F)cc1	nt	nt	i	nt	nt
COc1ccc(/C=N/N=C2/NC(=O)C(CC(=O)O)S2)cc1OCc1ccccc1Cl (stereo not given)	46	i	i	nt	i
C[C@H]1CN([C@@H](C)CO)C(=O)c2cc(NC(=O)c3ccncc3)ccc2O[C@H]1CN(C)S(C)(=O)=O	nt	nt	i	nt	nt
Cc1ccc(N/C=C(\C#N)c2ccc(OCCCF)cc2)cc1	41	i	i	i	i
O=C(/C=C/c1ccc(F)cc1)Nc1ccc2[nH]c(=O)[nH]c2c1	42	i	i	i	i
COc1cc(/C=C2\C(=O)N(c3ccc(NC(C)=O)cc3)N=C2c2ccccc2)ccc1O	i	i	i	i	i
CCN(Cc1ccccc1)c1ccc(/C=N/NC(=O)c2cccc(S(=O)(=O)N3CCOCC3)c2)cc1	43	i	i	nt	i
COc1ccc(-c2cc(=Nc3ccccc3)c3cc(C)ccc3o2)cc1	i	i	i	i	+
Cc1noc(C)c1NC(=O)Nc1cccc2c1O[C@@H](CN(C)Cc1ccc(C(F)(F)F)cc1)[C@H](C)CN([C@H](C)CO)C2=O	nt	nt	i	nt	nt
COc1ccc(-c2ccc3n(c2=O)C[C@H]2[C@H](CO)[C@@H](C(=O)N(C)C)[C@@H]3N2Cc2cccnc2)cc1	nt	nt	i	nt	nt
COc1ccc(/C=N/N=C2/NC(=O)C(CC(=O)O)S2)cc1OCc1ccc(Cl)cc1Cl (stereo not given)	35	i	i	nt	i
Cc1ccc(S(=O)(=O)/N=C2/NC(=O)/C(=C\c3cc(Br)cc(Br)c3O)S2)cc1	i	50	i	i	i
CO[C@@H]1CN(C)C(=O)c2ccc(NC(=O)c3ccccc3F)cc2OC[C@H](C)N(CC2CCOCC2)C[C@H]1C	nt	nt	i	nt	nt
CCc1ccc(NC(=O)C(CC)Sc2nc3ccsc3c(=O)n2CCC(=O)O)cc1 (stereo not given)	i	i	i	i	i
COCCOC(=O)c1c(N)n(Cc2ccccc2)c2nc3ccccc3nc12	i	i	i	nt	+
C[C@@H]1CN([C@H](C)CO)S(=O)(=O)c2ccc(C#CC(C)(C)O)cc2O[C@@H]1CN(C)C	nt	nt	i	nt	nt
CCN(CC)c1ccc(C(=C2C=CC(=[N+](CC)CC)C=C2)c2ccc(N(CC)CC)cc2)cc1	i	i	i	100	i
O=S1(=O)N=C(N/N=C/C=C/c2ccccc2)c2ccccc21	40	i	i	nt	i
CCOC(=O)C1=C(CN2CCN(C(=O)c3ccco3)CC2)NC(=O)NC1c1ccc(OC(C)C)cc1 (stereo not given)	i	i	44	i	i
COc1ccc(NC(=O)c2ccc(NC(=O)c3cccs3)cc2)cc1	i	i	i	i	i
O=C(C1CC1)N1CCCCN2[C@@H](CO)[C@H](c3ccc(C#CC4CC4)cc3)[C@@H]2C1	nt	nt	i	nt	nt
Cc1ccccc1NC(=O)c1ccc2c(c1)N(C)CCS2	i	i	i	i	i
O=C(N/N=C/c1ccc(-c2ccc([N+](=O)[O-])cc2)o1)c1cccnc1	33	i	i	nt	i
O=C1N/C(=N\S(=O)(=O)c2ccccc2)S/C1=C\c1cc([N+](=O)[O-])ccc1O	i	19	i	nt	i
Cc1cccc(N=Cc2c(O)n(C)c(=O)n(C)c2=O)c1	36	i	i	i	i
SMILES	GDH-TPI inh	FadD28 FP inh	Mtb BioA inh	Mtb hypoxia rep	Mtb FBA inh
COc1cccc(C(=O)NCC(=O)N2CCC3(CC2)NCCc2[nH]cnc23)c1OC	51	i	i	i	i
Cc1ccc2oc3c(c(=O)c2c1)C(c1cccs1)N(CCCN(C)C)C3=O (stereo not given)	i	i	59.1	i	i
CO[C@@H]1CN(C)C(=O)c2ccc(NS(C)(=O)=O)cc2OC[C@@H](C)N(C(=O)c2ccc3c(c2)OCO3)C[C@H]1C	nt	nt	i	nt	nt
Cc1ccc[n+](CC(=O)Nc2ccc([N+](=O)[O-])cc2)c1	42.0	i	i	i	i
CN(C)c1ccc(/C=N/NC(=O)CCC(=O)NCc2ccccc2)cc1	32	i	nt	nt	i
COCCNC(=O)C[C@@H]1CC[C@H]2[C@H](COc3ccc(NC(=O)Nc4cccc(F)c4)cc3C(=O)N2C)O1	nt	nt	i	nt	nt
O=C(C1CC1)N1CCC(C(O)(c2ccccc2)c2ccccc2)CC1	i	i	i	i	i
Clc1ccccc1CN1CCN(N=CC=Cc2ccco2)CC1	nt	nt	nt	i	nt
CN(Cc1ccccc1)c1oc(COc2ccccc2F)nc1C#N	i	i	i	nt	i
CCCN1C[C@@H](C)[C@H](OC)CN(C)C(=O)c2cc(NC(=O)COC)ccc2OC[C@@H]1C	nt	nt	i	nt	nt
Cc1cc(Nc2nc3ccccc3[nH]c2=O)n(-c2ccccc2)n1	42.5	i	i	nt	i
O=C(NCc1ccccc1CN1CCOCC1)c1ccc(-n2cccn2)cc1	i	i	i	i	i
COc1cc(OC)cc(C(=O)NN=C2SCC(=O)N2Cc2ccco2)c1	nt	nt	nt	i	nt
Cc1ccc(OCCn2c(C)c(/C=N/n3cnnc3)c3ccccc32)cc1	31	i	i	nt	i
C[C@H](CO)N1C[C@H](C)[C@H](CN(C)S(=O)(=O)CC(F)(F)F)OCc2ccccc2-c2ccccc2C1=O	nt	nt	i	nt	nt
COc1ccc2cc3cc(C(=O)NCc4ccccn4)oc3nc2c1	i	i	i	nt	+
NC(=O)C(=O)NN=C1CCc2ccccc21	nt	nt	nt	i	nt
CCOc1ccc(-n2nc3ccc(NC(=O)CC)cc3n2)cc1	i	i	i	i	+
COc1ccc2c(COC(=O)c3ccc(C)c(S(=O)(=O)N4CCOCC4)c3)cc(=O)oc2c1	i	i	i	i	i
COc1ccc(-c2cc(C(=O)N3CCCC3)c3ccccc3n2)cc1	i	i	i	i	148
CCOc1cc(/C=N/N=C2/NC(=O)C(CC(=O)O)S2)ccc1OCc1ccccc1Cl (stereo not given)	40	i	nt	nt	i
O=C1c2ccccc2NC(c2ccc(O)cc2)N1Cc1ccco1 (stereo not given)	i	i	i	i	i
Cc1c(/C=C/C(=O)c2ccc(O)cc2)cnn1C	39	i	i	nt	i
CCOc1cccc(C=NN2C(=O)CSC2=S)c1O	nt	nt	nt	i	nt
CCCCNc1c(-c2ccc(OC)c(Sc3ccc(OC)cc3)c2)nc2ccccn12	i	i	i	nt	28
